Compound activity from PubChem BioAssay.
LRH-1 inv ag: LRH-1 (NR5A2) inverse agonists, primary screen, cell-based, luminescence, HEK293T, StAR-luciferase reporter | Nuclear receptor subfamily 5 group A member 2 (Homo sapiens), O00482 | LRH-1 transfected, 24 h | inhibition, % at 3.6 µM | 0.13% of 360,000 active | AID 602396, 2012;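 active means inhibition above the mean inhibition of all tested compounds plus 3 SD, cut at about 73% in these data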;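 further: 0% = DMSO wells and 100% = reporter-only cells lacking LRH-1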
SRC3 inh: SRC3 coactivator transcriptional activity inhibitors, primary screen, cell-based, luminescence | HEK293 GAL4-SRC3 luciferase reporter | inhibition, % at 3.6 µM | 0.17% of 360,000 active | AID 588352, 2011;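 active means inhibition above a per-campaign cutoff, the mean of all compounds plus 3 SD, cut at about 60% in these data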;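 further: 0% = DMSO-treated cells and 100% = gossypol-treated cells at 36 µM; higher means less SRC3-driven luciferase light from the GAL4 reporter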
SRC1 inh: SRC1 coactivator transcriptional activity inhibitors, primary screen, cell-based, luminescence; Nuclear receptor coactivator 1 (Homo sapiens), Q15788; HEK293 GAL4-SRC1 luciferase reporter; inhibition, % at 3.6 µM; 0.12% of 360,000 active; AID 588354, 2011;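 active means inhibition above the campaign mean plus 3 SD, with each screening campaign given its own cutoff, cut at about 60% in these data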;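 further: 0% = DMSO treated cells and 100% = gossypol at 36 µM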
Target sequence (Q15788 whole entry, looked up, the tested form may be a part): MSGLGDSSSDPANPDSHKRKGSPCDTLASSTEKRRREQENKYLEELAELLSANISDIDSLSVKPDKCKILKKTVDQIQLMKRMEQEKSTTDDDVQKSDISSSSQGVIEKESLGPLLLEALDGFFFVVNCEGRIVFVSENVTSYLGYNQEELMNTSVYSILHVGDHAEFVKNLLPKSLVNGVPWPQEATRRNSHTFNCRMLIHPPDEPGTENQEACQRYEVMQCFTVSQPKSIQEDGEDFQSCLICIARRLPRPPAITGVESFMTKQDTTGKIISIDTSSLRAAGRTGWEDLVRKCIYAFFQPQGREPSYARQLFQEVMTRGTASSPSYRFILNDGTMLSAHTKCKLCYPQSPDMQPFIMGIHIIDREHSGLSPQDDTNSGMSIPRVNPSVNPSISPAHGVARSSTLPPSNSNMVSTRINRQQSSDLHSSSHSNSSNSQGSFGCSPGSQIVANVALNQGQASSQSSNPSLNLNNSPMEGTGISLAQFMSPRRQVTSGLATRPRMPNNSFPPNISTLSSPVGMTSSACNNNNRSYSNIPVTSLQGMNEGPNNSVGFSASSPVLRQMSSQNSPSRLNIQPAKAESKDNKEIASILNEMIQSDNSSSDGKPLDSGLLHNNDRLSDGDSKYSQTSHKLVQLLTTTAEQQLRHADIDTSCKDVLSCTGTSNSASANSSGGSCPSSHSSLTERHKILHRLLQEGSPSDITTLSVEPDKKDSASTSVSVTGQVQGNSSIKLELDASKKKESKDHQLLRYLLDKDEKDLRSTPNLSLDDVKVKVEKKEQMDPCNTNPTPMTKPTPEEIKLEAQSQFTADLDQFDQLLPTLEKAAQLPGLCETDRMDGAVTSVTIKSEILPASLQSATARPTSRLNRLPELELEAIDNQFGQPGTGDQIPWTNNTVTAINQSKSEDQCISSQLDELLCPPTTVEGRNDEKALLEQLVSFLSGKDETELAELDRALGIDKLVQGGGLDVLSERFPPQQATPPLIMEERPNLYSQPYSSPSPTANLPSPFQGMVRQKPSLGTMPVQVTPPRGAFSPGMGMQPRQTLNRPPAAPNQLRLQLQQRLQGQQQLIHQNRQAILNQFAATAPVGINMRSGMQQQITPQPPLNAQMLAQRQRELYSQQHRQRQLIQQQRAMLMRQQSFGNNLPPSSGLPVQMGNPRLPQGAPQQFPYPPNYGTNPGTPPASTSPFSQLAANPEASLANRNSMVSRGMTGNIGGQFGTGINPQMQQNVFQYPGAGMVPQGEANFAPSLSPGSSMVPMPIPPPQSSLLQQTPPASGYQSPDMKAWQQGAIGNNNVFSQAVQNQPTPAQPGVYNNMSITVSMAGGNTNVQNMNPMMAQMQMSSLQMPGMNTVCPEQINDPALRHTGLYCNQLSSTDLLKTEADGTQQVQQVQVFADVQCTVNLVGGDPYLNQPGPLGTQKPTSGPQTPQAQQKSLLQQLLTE
Gli-Sufu block: Gli-Sufu pathway antagonists, primary screen, luciferase luminescence, Sufu-KO-LIGHT cells, uHTS. Sufu-KO-LIGHT fibroblasts, Gli luciferase reporter luminescence. inhibition, % at 5 µM. 0.74% of 340,000 active;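 active means inhibition above about 55%, limit read from the data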;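 further: 0% = DMSO-treated cells and 100% = wells with medium but no cells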
SRC2 inh: inhibition of GAL4-SRC2 driven luciferase reporter, primary screen, SRC2 inhibitor project, cell-based, luminescence; 0.17% of 370,000 active; HEK293 GAL4-SRC2 luciferase reporter; Nuclear receptor coactivator 2 (Homo sapiens), Q15596; AID 651957, 2012; inhibition, % at 9 µM;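 active means inhibition above the mean inhibition of all tested compounds plus 3 SD, set per campaign, cut at about 52% in these data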;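 further: 0% = DMSO treated cells and 100% = cells given Gossypol at 36 µM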
Shn3 3UTR inh: reduction of Shn3 3'UTR firefly luciferase signal, primary screen, Schnurri-3 inhibitor project, cell-based, Clone20 osteoblasts, set 2; 0.52% of 360,000 active; inhibition, % at 12.5 µM; Clone20 osteoblast Shn3 3'UTR firefly luciferase, 24 h; AID 588674, 2011;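 active means mean inhibition of at least 75% with every replicate also reaching 75%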;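 further: 0% = median of neutral control wells and 100% = pilot-screen positive control compound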
Gli-Sufu confirm: Gli-SUFU pathway antagonists, confirmation, single concentration, luciferase luminescence, Sufu-KO-LIGHT cells | 40% of 2,500 active | Gli luciferase reporter | AID 602428, 2012 | inhibition, % at 5 µM | shares compounds with Gli-Sufu block;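 active means mean inhibition at 5 µM reaching about 45%, limit read from the data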;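 further: plate controls were DMSO-treated cells for no effect and wells lacking cells for full effect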
SufuKO cytotox: cytotoxicity in Sufu-KO-LIGHT cells, confirmation, cytotoxicity control for Gli-SUFU antagonist project, cell-based, ATP luminescence, single concentration | shares compounds with Gli-Sufu block | cytotoxicity, % at 5 µM | 32% of 2,500 active | AID 651994, 2013;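 active means mean cytotoxicity at 5 µM above about 25%, limit read from the data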;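 further: cells exposed to compound overnight for roughly 16 to 18 hours; plate controls were DMSO wells with cells for no effect and medium without cells for full effect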
Wnt3a cs: Wnt3a reporter signal inhibition, confirmation, counter-screen for Gli-SUFU antagonist project, Wnt-LIGHT cells, luminescence, single concentration. shares compounds with Gli-Sufu block. Wnt3a-driven luciferase reporter. inhibition, % at 6.25 µM. 20% of 2,500 active;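 active means mean inhibition above about 25%, limit read from the data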
An asterisk follows results filed as active; . = no result shown. Rows were chosen to be rich in hits. Some 1.1% of all compounds tested hit in one or more screens of this group.

SMILES	LRH-1 inv ag	SRC3 inh	SRC1 inh	Gli-Sufu block	SRC2 inh	Shn3 3UTR inh	Gli-Sufu confirm	SufuKO cytotox	Wnt3a cs
Cc1ccc(NC(=S)N(CCCN2CCCC2)Cc2cccn2Cc2ccc(Cl)cc2)cc1Cl	6.6	5.7	-2.3	60.8*	3.3	60.8	16.1	6.1	-24.6
COc1cccc(NC(=S)/C(=C(\[O-])c2cc(C)n(-c3ccccc3F)c2C)[n+]2ccc(N(C)C)cc2)c1	-5.4	15.5	-5.8	60.4*	25.0	74.2	57.4*	33.0*	17.7
CCOCCOC(=O)c1[nH]c2c(c1C)C(=O)CC(c1ccccc1)C2 (stereo unspecified)	25.5	18.5	11.1	51.7	6.8	29.7	53.4*	60.1*	-40.3
CCOC(=O)[C@@]12CCCC3=C1N(CCC3)C(=O)[C@H]2CC(=O)NCc1ccc(C)o1	.	.	.	.	-9.1	.	.	.	.
Cc1ccc(S(=O)(=O)N(CCc2ccccc2)CC(=O)N2CCOCC2)cc1	.	.	.	.	-12.9	.	.	.	.
CCOC(=O)c1[nH]c2ccccc2c1NC(=S)Nc1ccccc1C	-25.6	-59.0	-73.1	-6.1	-9.2	-52.5	.	.	.
CCOC(=O)c1sc(=S)n(-c2ccccc2Cl)c1SC	11.1	-4.1	-43.9	50.7	17.8	2.8	9.0	-5.2	-12.1
CCOC(=O)c1[nH]c2ccccc2c1NC(=O)CC(C)C	13.1	-26.7	3.8	53.6	-31.2	7.1	22.6	8.8	-19.5
CN(/N=C\c1ccc(O)c(O)c1)c1nc(-c2ccccc2)cc(-c2ccccc2)n1	-7.3	-0.1	6.0	90.5*	6.9	91.9*	81.5*	25.6*	88.6*
CCC(Oc1ccccc1F)C(=O)Nc1ccc2c(c1)n(C)c(=O)n2C (stereo unspecified)	12.9	-11.1	3.2	51.6	7.4	-13.2	28.1	-1.8	6.7
Cc1nc2ccccc2c2c1CC(C(C)(Cl)Br)O2 (stereo unspecified)	23.9	22.5	17.4	55.4*	35.5	90.3*	58.4*	22.3	7.1
CCc1[nH]c(=O)c(C#N)c2c1CCCC2	1.7	-5.4	-12.0	51.4	-16.5	-7.2	17.3	4.5	3.4
O=C([C@@H]1C[C@H]1c1ccccc1)N1CC[C@H]2[C@H](CCCN2Cc2ccccc2)C1	.	.	.	.	-1.4	.	.	.	.
O=C(COc1ccc2ccccc2c1)NNC(=O)c1ccccc1	13.8	0.8	-5.6	51.3	-6.8	2.9	17.7	2.8	5.8
CCCCCCNC(=O)O[C@H]1Cn2c(=O)n(CCCCCC)c(=O)n2[C@@H]2CN(S(=O)(=O)c3ccc(C)cc3)C[C@]12O	5.9	9.8	-5.9	.	22.2	9.9	.	.	.
COc1ccc(-n2cc(-c3ccc(Cl)cc3)[nH]c2=S)cc1	-57.9	-34.0	-32.5	-45.7	-74.0	-29.6	.	.	.
CCc1ccc(-c2cc(C)no2)cc1S(=O)(=O)NCCCN1CCN(c2ccccc2)CC1	2.5	-29.8	-6.6	50.3	29.6	56.6	18.3	28.8*	-55.3
COc1ccc(CCNC(=O)C2CCN(S(=O)(=O)c3cccc4cccnc34)CC2)cc1OC	-21.9	-14.0	-29.6	52.5	.	-11.9	22.9	0.4	-17.1
O=C(CSc1nnc(Cn2nnc3ccccc32)o1)N(Cc1ccc(Cl)cc1)c1ccccc1	20.4	33.7	25.1	64.1*	18.1	81.5	63.2*	29.4*	11.0
c1ccc(Cn2c(SC3CCCCC3)nnc2-c2cccnc2)cc1	.	.	.	.	5.3	.	.	.	.
CC(=O)Nc1ccc(SCC(=O)c2cc(C)n(Cc3cccs3)c2C)cc1	52.9	39.4	44.3	43.3	30.6	14.3	.	.	.
Cc1ccc(-n2c(C)cc(C3=NNC(=NC4CC4)SC3)c2C)cc1C	-115.3	-160.4	-104.8	59.9*	-63.1	43.8	66.9*	29.5*	70.6*
Cc1cc(C(=O)O[C@@H]2CCC[C@@]3(C(=O)N(Cc4ccccc4)c4ccccc43)[C@H]2NC(=O)CCc2ccccc2)no1	.	.	.	.	13.1	.	.	.	.
O=C(/C=C\Nc1ccccn1)c1ccccc1	-126.5	-64.1	-76.0	-72.0	-26.5	15.7	.	.	.
Cc1ccc2c(c1)C(CS(=O)(=O)NC1CCCC1)NC2 (stereo unspecified)	.	.	.	.	-14.4	.	.	.	.
SMILES	LRH-1 inv ag	SRC3 inh	SRC1 inh	Gli-Sufu block	SRC2 inh	Shn3 3UTR inh	Gli-Sufu confirm	SufuKO cytotox	Wnt3a cs
C/C(=N\NC(=O)c1nnn(-c2nonc2N)c1C(C)C)c1ccc2ccccc2c1	12.8	14.4	17.4	59.7*	-4.0	-3.2	10.6	27.5*	20.3
NCCc1nnc(SCc2ccc(F)cc2)o1	5.2	5.5	7.9	67.9*	1.9	4.2	8.1	4.9	1.6
CC(=O)c1cc(-c2cnn(Cc3ccccc3)c2)c(=O)n2c1CCC2	.	.	.	.	-19.5	.	.	.	.
CCCCCCCCn1c(=O)c(C(=O)OC)c(N)c2ccccc21	-6.2	-1.8	-5.7	67.5*	4.2	54.1	29.7	12.5	27.8*
O=C(CN1CCCC1)N/N=C/c1c(O)ccc2ccccc12	26.7	5.8	18.8	54.6	24.4	91.0*	65.8*	37.0*	60.2*
CCC1CCCCN1S(=O)(=O)c1ccc(C(=O)Nc2nnc(C3CC3)o2)cc1 (stereo unspecified)	8.3	13.5	-9.0	-3.9	-19.9	43.0	.	.	.
CCC1CCCCN1S(=O)(=O)c1ccc(NC(=O)c2ccncc2)cc1 (stereo unspecified)	33.0	12.0	20.4	58.4*	38.8	87.9*	36.9	40.6*	-11.2
C[C@@H]1COC(=O)[C@H](NC(=O)OCC2c3ccccc3-c3ccccc32)C/C=C\C[C@@H](CC(=O)N[C@@H](CO)Cc2ccccc2)C(=O)N1	2.9	6.7	-17.8	58.6*	-2.0	71.9	56.8*	19.3	-59.1
O=S1(=O)c2ccc(N3CC[C@H](O)C3)cc2O[C@H]2CCN1C2	.	.	.	.	-9.7	.	.	.	.
Cc1ccc2c(c1)nnn2C1CCN(S(=O)(=O)c2ccc(C(=O)O)cc2)CC1	-14.3	14.1	-6.2	-1.0	-14.5	5.5	.	.	.
